Rows were chosen to be rich in hits. Some 10% of all compounds tested hit in one or more screens of this group.
MCF10A rereplic: A quantitative high throughput screen for small molecules that induce DNA re-replication in MCF 10a normal breast cells; MCF 10A DNA re-replication, Hoechst nuclear intensity, 48 h; 2.9% of 350,000 active; Potency, µM (doses to about 46.1 µM), inactives show at the highest dose activity, positive = re-replication, hits mostly activators; AID 624296, 2012; also: % of control where 0% means no effect; nearly all actives have a fitted effect of over 50% in size
RORg inh: qHTS for inhibitors of ROR gamma transcriptional activity; AID 2551, 2010; 5.4% of 310,000 active; Potency, µM (doses to about 53.6 µM), without a hit: top-dose activity change, negative = inhibition, hits mostly inhibitors; Nuclear receptor ROR-gamma (Mus musculus), P51450; Drosophila S2 Gal4-RORgamma UAS-luciferase reporter, 20 h; also: % is scaled to controls: 0 for no effect and ±100 for the full control effect; nearly all actives have a fitted effect of over 60% in size
Target sequence (P51450 whole entry, looked up, the tested form may be a part): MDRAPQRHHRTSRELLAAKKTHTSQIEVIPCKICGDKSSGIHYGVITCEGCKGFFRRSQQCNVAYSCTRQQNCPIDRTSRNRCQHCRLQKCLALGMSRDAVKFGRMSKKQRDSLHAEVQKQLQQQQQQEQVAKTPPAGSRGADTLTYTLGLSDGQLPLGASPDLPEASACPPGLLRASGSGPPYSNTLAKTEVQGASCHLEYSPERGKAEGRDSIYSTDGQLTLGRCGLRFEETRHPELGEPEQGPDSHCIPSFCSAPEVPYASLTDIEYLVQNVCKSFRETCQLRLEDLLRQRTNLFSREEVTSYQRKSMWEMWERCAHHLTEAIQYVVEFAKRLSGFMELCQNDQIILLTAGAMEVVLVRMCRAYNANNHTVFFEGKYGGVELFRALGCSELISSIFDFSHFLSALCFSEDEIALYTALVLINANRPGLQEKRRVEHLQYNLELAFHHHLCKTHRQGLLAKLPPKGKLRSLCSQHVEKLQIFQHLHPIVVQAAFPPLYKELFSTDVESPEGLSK
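Using a luciferase readout, inhibitors were identified by reduced reporter activity in Drosophila cells coexpressing a copper-inducible Gal4–ROR gamma fusion and UAS-driven Photinus luciferase, incubated 20 hr after 700 uM copper sulfate.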
VP16 counter: VP16 counterscreen qHTS for inhibitors of ROR gamma transcriptional activity | Drosophila S2 Gal4-VP16 UAS-luciferase, luminescence, 20 h | Potency, µM (series often up to 53.6 µM), for the others: at the highest dose activity, negative = inhibition, hits mostly inhibitors | 3.5% of 310,000 active | AID 2546, 2010;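 also: Gal4-VP16 expression switched on by copper sulfate through the metallothionein promoter; % is scaled to controls: 0 for no effect and ±100 for the full control effect; nearly all actives have a fitted effect of over 50% in size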
ELG1 DNA repair: qHTS screen for small molecules that inhibit ELG1-dependent DNA repair in human embryonic kidney (HEK293T) cells expressing luciferase-tagged ELG1; HEK293T ELG1-luciferase reporter, luminescence, 16 h; DNA damage induced by 5-fluorouridine; 2.3% of 330,000 active; Potency, µM (doses to about 46.1 µM), without a hit: at the highest dose activity change, negative = inhibition, actives largely listed as inhibitors; also: % is scaled to controls: 0 for no effect and ±100 for the full control effect; nearly all actives have a fitted effect of over 55% in size
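5-Fluorouridine DNA damage + compound/DMSO, 2,000 cells/well, 16 h, 37 °C/5% CO2. ONE-Glo, 30 min RT, luminescence. Readout = decrease in reporter signal.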
SW480 rerep: A quantitative high throughput screen for small molecules that induce DNA re-replication in SW480 colon adenocarcinoma cells. Potency, µM (doses to about 46.1 µM), for the others: top-dose re-replication activation, actives largely listed as activators. AID 624297, 2012. SW480 DNA re-replication, Hoechst DNA content imaging, 48 h. 1.8% of 340,000 active; also: % of control where 0% means no effect; nearly all actives have a fitted effect of over 55% in size
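Cells (250 per well) received 23 nL compound or DMSO by pin tool and were kept 48 hr at 37 C, 5% CO2. Nuclei were then stained with Hoechst for 40 min and scanned for DNA content.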
An asterisk follows results filed as active; ? = inconclusive; · = no result given; [ ] = dose if it differs, or a comment. Calls follow the shape of the dose curve; as a rule, active = well fitted curve in the direction sought with a large enough effect; inconclusive = small, poorly fitted or top-dose-only effect, or another doubt; inactive = no such curve, though single readings can be large; an effect the other way counts as inactive or inconclusive. Potency is read from the fitted curve at half-maximal effect.

SMILES	MCF10A rereplic	RORg inh	VP16 counter	ELG1 DNA repair	SW480 rerep
Cc1cc(OCc2cc(C(=O)N3CCN(C)C(=O)[C@@H]3C)no2)cc(C)c1Cl	?	-34.1%	14.1µM*	-15.4%	2.6%
O=C(COC(=O)c1c2c(nc3ccccc13)CCN(Cc1ccccc1)C2)Nc1c(F)cccc1F	?	?	-17.6%	5.8µM*	-1.2%
C[C@H]1CN[C@@H](CCO)/C1=C\c1ccccc1	-6.0%	·	·	·	-21.5%
CN(C)/C=C/c1c([N+](=O)[O-])c2ccc(O)cc2n1-c1ccccc1	?	13.8%	-2.0%	7.3µM*	?
CC[C@]12c3[nH]c4ccc(Cl)cc4c3CCN1C(=O)[C@@H](CC(=O)NCCc1ccccn1)C[C@@H]2C(=O)N1CCN(C(=O)C2CC2)CC1	-10.2%	·	·	2.9%	7.5%
O=C(CCNS(=O)(=O)c1ccccc1)N1CCN(C(c2ccccc2)c2ccccc2)CC1	·	-10.6%	-4.4%	23.1µM*	·
CCOC(=O)N=Nc1c(O)n(CC(=O)OC)c2ccccc12	17.6%	3.5%	4.3%	0.0%	0.5%
CCN=c1scc(C)n1/N=C/c1ccc(O)c(O)c1O	-2.7%	3.55µM*	?	3.7%	-2.0%
CCOC(=O)c1nn(-c2ccc3c(c2)CCN3C(C)=O)cc1O	14.6µM*	?	?	?	15.9%
Cc1cnc(NC(=O)NCC2CCCC(CNC(=O)Nc3ncc(C)s3)C2)s1 (stereo unspecified)	?	?	-27.3%	20.6µM*	15.8%
C/C(=N\NC(=S)NC1CCCCC1)c1cccc(C(F)(F)F)c1	?	?	2.51µM*	-8.2%	0.9%
CCC(C)c1ccc(C(C)NC(=S)NC2CCCCC2)cc1 (stereo unspecified)	?	2.82µM*	2µM*	?	?
COc1ccccc1NC(=O)N(Cc1ccco1)Cc1cc2c(C)ccc(C)c2[nH]c1=O	-7.6%	-19.6%	2.5%	5.17µM*	-0.6%
COC(=O)Nc1ccc(S(=O)(=O)Nc2cccc3ccccc23)cc1	29.8%	?	17.8µM*	?	?
O=C(O)Cc1ccc2c(c1)N(S(=O)(=O)c1cccs1)CC(C(=O)O)O2 (stereo unspecified)	5.5%	-10.2%	-11.3%	10.5%	-5.7%
Cn1nnc(NC(=O)c2ccco2)n1	0.8%	1.9%	-2.8%	1.9%	-0.3%
O=C(/C=C/c1ccc([N+](=O)[O-])s1)N1CCN(c2ccccc2)CC1	?	-16.6%	-1.0%	0.2%	26.6%
COc1cc(OC)cc(C(=O)NCC(=O)Nc2ccc(OC)c(Cl)c2)c1	-3.5%	38.5%	0.3%	-28.4%	2.1%
COc1ccccc1N=Nc1nc(-c2ccccc2)c(-c2ccccc2)[nH]1	13.4%	3.16µM*	5.01µM*	23.1µM*	0.6%
CCOC(=O)Nc1ccc2c(COC(=O)CN(C)S(=O)(=O)c3ccc(C)cc3)cc(=O)oc2c1	21.0%	·	·	·	-57.9%
Cc1nc(Nc2ccccc2Br)c2nnn(Cc3ccccc3)c2n1	24.7%	-18.9%	-1.9%	-0.9%	-0.7%
CCCC(C(=O)Nc1ccc(S(=O)(=O)N2CCOCC2)cc1)c1ccccc1 (stereo unspecified)	?	·	·	?	0.231µM*
CCN(CC)CCCn1c(=S)[nH]c2ccccc2c1=O	12.3%	?	-2.6%	2.4%	-11.9%
Cc1nc2ccc(S(=O)(=O)Nc3ccc(-c4nc5cccnc5s4)cc3)cc2s1	6.51µM*	4.8%	3.3%	?	14.3%
CCC1(c2ccc(F)cc2)NC(=O)N(CC(=O)Nc2cc(C)on2)C1=O (stereo unspecified)	4.3%	·	·	7.6%	-30.6%
SMILES	MCF10A rereplic	RORg inh	VP16 counter	ELG1 DNA repair	SW480 rerep
CC(Oc1cccc(F)c1)c1ccnc2nc(/N=C/N(C)C)nn12 (stereo unspecified)	-0.1%	6.9%	12.9%	-8.5%	2.2%
Cc1cc(C(=O)CN2CCC(C)CC2)c(C)n1-c1ccccc1F	?	5.62µM*	4.47µM*	?	-2.3%
CC(C)C(=O)Nc1cccc(COc2cccc(CN(Cc3ccccc3)C(=O)OC(C)(C)C)c2)c1	1.84µM*	·	·	·	4.2%
CCOc1ccc(NC(=O)CN(C)C(=O)C2CC(=O)N(CCc3ccccc3)C2)cc1OCC (stereo unspecified)	-6.0%	·	·	-3.3%	-6.1%
COCCNC(=O)CSc1cc(-c2ccccc2)c2ccc(OC)cc2n1	?	-34.8%	6.9%	-25.0%	0.9%
Cc1nc(SCc2cccc(F)c2)c2oc3ccccc3c2n1	1.9%	-34.6%	1.9%	20.6µM*	-4.4%
COC(=O)[C@@]1(Cc2ccc(OC)cc2)[C@H]2c3cc(C(=O)N4CCCC4)n(Cc4cc(C)n(C)n4)c3C[C@H]2CN1C(=O)c1ccccc1	·	3.4%	1.0%	·	·
CCCCN(CC)c1nc(-c2ccncc2)nc2ccccc12	?	-2.8%	6.4%	23.1µM*	?
O=C(c1cc(C(F)(F)F)cc(C(F)(F)F)c1)N1CCC2(CC1)CN(c1ccccc1)C2	·	-0.7%	6.0%	·	·
OCC1OC(n2cnc3c(NCc4ccccc4O)ncnc32)C(O)C1O (stereo unspecified)	?	·	·	·	2.31µM*
C=CC[C@@H](CC(=O)OC(C)(C)C)C(=O)OC[C@@H]1CCCN1C(=O)[C@@H](CC=C)CC(=O)N[C@@H](CO)Cc1ccccc1	-3.2%	·	·	0.4%	-11.1%
O=C([C@H](Cc1ccc(O)cc1)n1cc(CCO)nn1)N1CCNCC1	22.7%	11.8%	2.9%	?	-76.8%
O=C(Nc1cccc(S(=O)(=O)N2CCCCCC2)c1)c1cc(=O)c2ccccc2o1	?	-2.1%	-16.0%	11.6µM*	-6.3%
COc1ccc(/C=C/C(=O)NC(=S)N2CCSCC2)cc1	3.2%	3.55µM*	12.6µM*	?	7.7%
Nc1nc(Nc2ccccc2)nc2c1ncn2[C@@H]1O[C@@H](CO)[C@H](O)[C@H]1O	·	-0.1%	?	·	·
CN1CCN(C(=O)/C=C/c2ccc([N+](=O)[O-])o2)CC1	20.6µM*	?	?	-0.1%	23.6%
CCO[C@@H]1OC(C(=O)N2CCCCCCC2)=C[C@H](c2csc3ccccc23)[C@H]1CCCO	?	-3.9%	0.3%	1.4%	-23.2%[9.22 µM]
CCOc1cc(CNC(C)(C)CO)cc(Br)c1OCc1ccc(Cl)cc1Cl	6.51µM*	?	?	-14.0%	28.1%
Cc1ccc(-c2cc(C(=O)N/N=C/c3c(C)nn(-c4ccccc4)c3C)n[nH]2)s1	?	-4.6%	?	?	1.3µM*
